# Experimental data reported in PubChem BioAssay.
# Test system: Neuregulin-1 EGF-like domain
# Assay: binders of neuregulin-1 EGF-like domain, primary screen, biochemical, small-molecule microarray, 635 nm fluorescence (AID 1081);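 note: binding of the protein to compounds printed on small-molecule microarray slides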
# Details: small-molecule microarray binding, higher = more signal
row,SMILES,composite z-score
1,CC(C)C[C@@H]1NC(=O)[C@@]23C(=O)N[C@@H](Cc4ccccc4)C2[C@H](C)[C@@]2(C)O[C@H]2C3/C=C/C/C=C\CNC(=O)[C@@H](CC(C)C)NC1=O (stereo partly drawn),0.97
2,C=CCC(OC(C)=O)[C@@H]1[C@@H](N(Cc2ccc(-c3cccc(C(F)(F)F)c3)o2)C(=O)c2cccc3ccccc23)c2cc(OCCCO)ccc2N1C(=O)c1ccc2ccccc2c1 (stereo partly drawn),-0.332
3,O=C1OCCC/C=C\[C@H]2OC34C=CCN(Cc5ccccc5)C(=O)[C@H]3N(CCCCCO)C(=O)[C@@H]4C12 (stereo partly drawn),0.387
4,CCCC=C(CCC)[C@@H](NC(=O)c1ccccc1)c1ccc(C(=O)OC)cc1,1.19
5,COC(=O)[C@@]1(Cc2ccc(F)cc2)[C@H]2c3cc(C(=O)N4CCCC4)n(CCO)c3C[C@H]2CN1C(=O)c1ccccc1,1.26
6,COCCCNC(=O)[C@@]1(Sc2ccc(C)cc2)CC(=O)N(C2CCCCC2)[C@@H]1c1ccc(CO)cc1I,1.26
7,COc1ccc([Si](C)(C)[C@H]2[C@H](CCO)O[C@@]3(C(=O)N(Cc4ccc(N5CCOC5=O)cc4)c4ccccc43)[C@@H]2C)cc1,0.664
8,C=CCNC(=O)[C@@H]1[C@H]2C(=O)O[C@H](c3ccccc3)[C@H](c3ccccc3)N2[C@H](c2ccccc2OCCO)[C@@]12C(=O)N(C(=O)OCCOC)c1ccc(C#CCCO)cc12,1.21
9,COCCOC(=O)N1C(=O)[C@@]2(c3ccccc31)[C@H](C(=O)N1CCCCCCC1)[C@H]1C(=O)O[C@H](c3ccccc3)[C@H](c3ccccc3)N1[C@@H]2c1ccc(O)cc1,1.15
10,CCCCC(=C=CC[C@@H](O)c1cccc(OCCO)c1)CCO,0.345
11,O=C(NCC(F)(F)F)[C@@H]1c2ccccc2C(=O)N(CC23CC4CC(CC(C4)C2)C3)[C@H]1c1ccc(CO)cc1,1.21
12,C=CCC(OC(C)=O)[C@@H]1[C@@H](N(Cc2cccc3ccccc23)C(=O)c2ccc(C)cc2)c2cc(OCCCO)ccc2N1C(=O)c1ccc2ccccc2n1 (stereo partly drawn),0.0751
13,CC#CCO[Si](C#CCCCCCC)(C(C)C)C(C)C,0.439
14,CC(C)(C)OC(=O)CC[C@]1(C(N)=O)N=C(c2ccc(OCCCO)cc2)O[C@H]1c1ccccc1CN=[N+]=[N-],1.47
15,COc1ccc(CCNC(=O)[C@@]2(C)c3ccccc3C(=O)N(Cc3cc(C(F)(F)F)cc(C(F)(F)F)c3)[C@H]2c2ccc(CO)cc2)cc1,1.3
16,CN(C)CCCC[C@@H]1NC(=O)[C@@H]2C[C@H](C(=O)NCCCCCCNC(=O)CS)[C@H](c3cccc(OCCO)c3)N2C1=O,0.838
17,COCCCNC(=O)[C@@H]1c2ccccc2C(=O)N(C2CCCCC2)[C@H]1c1ccc(CO)cc1,1.45
18,COC(=O)C1=CC(CCCO)=CC(C2CC2)N(Cc2cccc(OC(F)(F)F)c2)C=C1C(=O)OC (stereo not drawn),1.25
19,C=C(C(=O)CC[C@@H](OC(C)=O)c1cccc(OCCO)c1)C(C)C,0.568
20,COc1ccc([Si](C)(C)[C@@H]2[C@@H](CC(=O)N(CCO)Cc3ccccc3)O[C@]3(C(=O)N(Cc4ccc(N5CCC5=O)cc4)c4ccccc43)[C@H]2C)cc1,0.677
21,CC(C)CNC(=O)[C@@H]1c2ccccc2C(=O)N(CC23CC4CC(CC(C4)C2)C3)[C@H]1c1ccc(CO)cc1,0.99
22,COc1cc2c(cc1O)C(c1ccc(CN3CCCC3)cc1)N(Cc1ccc([N+](=O)[O-])o1)CC2 (stereo not drawn),0.936
23,COC(=O)[C@]1(CO)N=C(c2ccc(OCCCO)cc2)O[C@@H]1c1ccccc1CN=[N+]=[N-],1.16
24,COCCOC(=O)N1C(=O)[C@@]2(c3ccccc31)[C@H](c1ccc(OCCO)cc1)N1[C@H](c3ccccc3)[C@H](c3ccccc3)OC(=O)[C@H]1[C@@H]2C(=O)N1CCN(c2ncccn2)CC1,1.24
25,COCCOC(=O)N1C(=O)[C@@]2(c3cc(C#Cc4ccc(OC)cc4)ccc31)[C@H](c1ccc(OCCO)cc1)N1[C@H](c3ccccc3)[C@H](c3ccccc3)OC(=O)[C@H]1[C@@H]2C(=O)N1CCCCCCC1,1.01
26,Cc1ccccc1C(O)C1C=CC2C(=O)N(c3ccccc3)C(=O)C2N1Nc1ccccc1F (stereo not drawn),0.93
27,CO[C@H]1O[C@H](CO)[C@@H](OC(=O)Nc2ccc(C(F)(F)F)cc2)[C@H](OC(=O)Nc2ccccc2-c2ccccc2)[C@@H]1OC(=O)Nc1ccccc1-c1ccccc1,1.29
28,C=C(COC)C(=O)CC[C@@H](OC(C)=O)c1ccc(OCCO)cc1,0.835
